Screens deposited in PubChem by Broad Institute.
The list is a sample of the results.
aSyn 5UTR act: Activators via SNCA 5'UTR binding, MLPCN; alpha-synuclein 5'UTR reporter, activators screen; activity score, % (tested at 7.5 µM), hits read low; actives 7.1% (n = 300,000); AID 1814, 2009; in the data active = activity score below about -60%
The depositor's hits bear a star.

SMILES | aSyn 5UTR act
Cc1cc(C2=NNC(=NCCc3ccccc3)SC2)c(C)n1CC1CCCO1 (stereo not given) | -147.4*
Cc1nc2cc(NCc3ccc(Cl)cc3)ccc2n1C | -66.8*
Cc1ccc(Cc2nc(-c3ccccn3)no2)cc1 | -94.6*
Cc1nc2ccc(NC(=O)c3ccco3)cc2s1 | -90.2*
Cc1ccc(-c2cc3nc(-c4ccccc4)cc(N)n3n2)cc1 | -236.3*
O=C(Nc1ccccn1)c1cc(-c2cccnc2)nc2ccc(Br)cc12 | 62.1
CN[C@H]1CCc2cc(OC)c(OC)c(OC)c2-c2ccc(OC)c(=O)cc21 | 90.3
Cc1ccc(-n2c(C)nn(CCOc3ccccc3)c2=O)cc1 | -104.3*
COc1cc(/C=N/NC(=O)c2ccoc2C)ccc1O | -67.1*
CCc1ccc(C(=O)Nc2cc(C)ccc2F)s1 | -143.0*
CC(/C=C1\SC(=O)N(CCCC(=O)O)C1=O)=C\c1ccccc1 | 102.5
CC(=O)CN1Cc2ccccc2/C1=N\C(=O)Nc1ccccc1 | -72.6*
Cn1nc(C(=O)Nc2nc3ccccc3[nH]2)c2ccccc2c1=O | -144.1*
Cc1cc(O)c(C(=O)/C=C/c2ccccc2Br)c(=O)o1 | -170.6*
CCC1(c2ccc(Cl)cc2)NC(=S)N(c2ccc(C)cc2)N1 (stereo not given) | -307.7*
CCOc1ccc(NC(=O)c2cc(OC)nc3ccccc23)cc1 | 83.0
Cn1cccc1C(=O)C(=O)Nc1ccccc1 | -112.2*
CCOc1ccccc1OCCCOc1ccc(C)cc1Cl | -111.3*
Nc1cc(-c2nc3ncccc3o2)ccc1Cl | -273.5*
CCn1c(SCC(=O)N=Nc2c(O)[nH]c3ccccc23)nc2ccccc21 | -78.7*
COc1ccccc1/C=C\C=N\NC(=O)c1ccco1 | -97.9*
Cc1ccc(-c2cc(C(=O)N3CCOCC3)no2)cc1 | 66.9
CCCCN1C(=O)CC(Nc2ccc(CC)cc2)C1=O (stereo not given) | -125.1*
Cc1sc(NC(=O)c2ccco2)nc1-c1ccccc1 | -94.6*
COc1ccc(/C(N)=N/OC(=O)c2cccc([N+](=O)[O-])c2C)cc1 | -113.1*
SMILES | aSyn 5UTR act
COc1cccc(CNC(=O)CCC2CCCN(C(=O)c3cc4ccccc4o3)C2)c1 (stereo not given) | -77.5*
COc1ccc(-c2cc(C(F)(F)F)nc(S(C)(=O)=O)n2)cc1 | -102.8*
CSc1ccc(-c2nc(CN(C)C3CCOC3)c(C)o2)cc1 (stereo not given) | -80.6*
Cc1nc(-c2ccc(Cl)cc2)sc1C1(C)CC(c2cccnc2)=NO1 (stereo not given) | -122.1*
CC(=O)Cn1ncc(Br)c(Br)c1=O | -87.4*
Cc1cccn2cc(-c3cccc(NC(=O)c4cccs4)c3)nc12 | -73.2*
O=C(O)c1ccc2nc(-c3ccccc3)c(-c3ccccc3)nc2c1 | -93.3*
S=C(NCCc1ccccc1)Nc1cnc2ccccc2c1 | -114.8*
CN(C)c1ccc(NC(=S)NCC2CCCO2)cc1 (stereo not given) | -101.0*
Cc1ccc([N+](=O)[O-])cc1N/C=C/C(=O)c1ccco1 | -138.4*
